Experimental data: the supplement of paper PMC11417369
± gives the standard deviation of the averaged measurements. Over roughly 25,000 sequences, “ln(normalized median fluorescence intensity)” has its median near 8.9; the highest 2% begin near 10. Many of the other results were omitted from the sample, so the highest values are more common in it than they were.

tested on: PfAP2-LT AP2 domain (GST-tagged); assay: gcPBM binding intensity (ln(normalized median fluorescence intensity)); higher = stronger DNA binding
Procedure, shortened: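 Each value is the highest Masliner-normalised natural-log median intensity across replicate spots of either orientation of a probe. The probes were primer-extended double-stranded 36-bp intergenic genomic sequences on an Agilent 4 × 180k array, alongside negative controls, exposed for 1 h to GST-tagged P. falciparum DNA-binding domains expressed in E. coli. Bound protein was picked up with Alexa488 anti-GST antibody and scanned at 488 nm.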

Row | Sequence | gcPBM binding intensity (ln)
1 | TTACACTAAATATGTTCACACATTTTTTCCATCATA [CACACA_site4647] | 8.79 ± 0.45
2 | AAGCATACATCAAGCACACACACACCCACACCCACA [CACACA_site372] | 10.3 ± 0.42
3 | AAAATTTATAAAAGCACACAAAATAAAAAAAAATGA [CACACA_site1491] | 8.88 ± 0.46
4 | TACAAATATGGACACACACACATATTTATATTTATA [CACACA_site6420] | 9.73 ± 0.4
5 | TACGTAAAAATAGGACGTACTTATTTAGAAACCATA [XGTACX_site2498] | 8.72 ± 0.49
6 | AACCAGTTGATGTGTACACATATAGTAATAATTTTA [CACACA_site5564] | 9.16 ± 0.52
7 | AAAAAAAAAACATACACACACATATAGATTTATATG [CACACA_site6847] | 9.31 ± 0.35
8 | AACAGACATACATACACACATACATACAGACATACA [CACACA_site1942] | 9.64 ± 0.45
9 | ATGAGTTACATGGGAAAAATATATATATATATATAT [CACACA_negctrl_site579] | 9.8 ± 0.23
10 | TGCAAGGAAAAACACACACACACATAAATGTATATA [CACACA_site751] | 9.79 ± 0.25
11 | AATATTTTTATATATATACACACTTACATATATATA [CACACA_site3609] | 8.91 ± 0.4
12 | ATATAATAGTATATATGTACATATATTTAAATACTA [XGTACX_site1135] | 8.82 ± 0.4
13 | TAAAATAAAACAAACACACACACACGGACACAAAAA [CACACA_site7754] | 10.4 ± 0.34
14 | TTTTCTAAATTAATAATACACACTTGCTAAAATCAT [CACACA_site3207] | 8.47 ± 0.46
15 | AGGCACGTGTTATATACACACATAATCAAATAAACT [CACACA_site7852] | 9.36 ± 0.38
16 | AAAAGGAACAGACACACACACATATATAAATATGTA [CACACA_site7656] | 9.8 ± 0.42
17 | AAACATAAGAGACACACACACATATATAAATAAATA [CACACA_site7674] | 9.79 ± 0.38
18 | CGTACATAATTTTAATCACACACAAACAAACACATA [CACACA_site7947] | 9.42 ± 0.34
19 | AATATAATATAAGGATCACACACAAACACCCATATA [CACACA_site8084] | 9.77 ± 0.2
20 | TGAACAACTATTACTGCACACATTCTTACACTATAT [CACACA_site4533] | 9.41 ± 0.45
21 | CATAAATACATACATACACACATATATATATATATA [CACACA_site2106] | 9.88 ± 0.085
22 | AAGAAAAGAAACAAAAAAAAAAAGAAATAAAAGGAA [TGCATGCA_negctrl_site171] | 8.61 ± 0.62
23 | CATATACATACACATACACACATACAGACATACACA [CACACA_site6919] | 9.63 ± 0.2
24 | AAATAATCATAAAATAAACACACATATATAAATATA [CACACA_site7981] | 8.89 ± 0.42
25 | TATATATATATATATACACACACACCCACCAAAGCG [CACACA_site7904] | 10.02 ± 0.021

Row | Sequence | gcPBM binding intensity (ln)
26 | CCTTTCACATATAATACATGCATTATTATATATGAA [TGCATGCA_site287] | 8.7 ± 0.23
27 | AAAAAAAAAAAAAACACACACACACCCAAATATATA [CACACA_site1169] | 10.2 ± 0.44
28 | TACACAAGAAAATTCACACACACACCCATATATATA [CACACA_site3879] | 10.12 ± 0.092
29 | GATAAATTAAAACACACACACATATATATATATATA [CACACA_site3962] | 9.99 ± 0.042
30 | ATGCATATATTTATGTGTACATATATTTGTAGGGGG [XGTACX_site6063] | 10.2 ± 0.36
31 | TCGTAAACATATTGAAAAATATAAAAAGGGGTAATA [CACACA_negctrl_site619] | 8.71 ± 0.56
32 | AAATCGTGCACGGACACATGCAGTAGCCGAGAATTA [TGCATGCA_site733] | 9.12 ± 0.38
33 | CTTATGTTTTTTAAGTGTACATATTATACGTATTAT [XGTACX_site1176] | 9.02 ± 0.42
34 | TAAAACATAAGAGACACACACACATATATATATATA [CACACA_site3643] | 10.1 ± 0.16
35 | GGCAAATTTATTATACCCACATACATACATACATAC [XGTACX_negctrl_site186] | 9.01 ± 0.32
36 | ATATATAAAATTATATGTACATATATAATATATATA [XGTACX_site529] | 8.77 ± 0.39
37 | TTCTTTTTAAATTACACACACATATATATATGTATA [CACACA_site3515] | 9.32 ± 0.41
38 | TATAAAATAAATAACAAAAAAAATAAAATAAAAATA [TGCATGCA_negctrl_site297] | 8.6 ± 0.7
39 | TTTTTTTTTTTAAGGTGTACAATAAAAATTTATGCA [XGTACX_site8860] | 8.23 ± 0.35
40 | TAAACAGAAGCACATACACACACTCAAAAAAAAAAA [CACACA_site3051] | 9.53 ± 0.39
41 | ATTCAAAAGATGTATACACACATGTGGATAATATAA [CACACA_site2443] | 9.21 ± 0.48
42 | ATTATAACACCTCCCCCCCTTTTTTTATGAAGACCA [CACACA_negctrl_site1043] | 10.1 ± 0.4
43 | AAAAAATATTGAAGTACACACATTATAAACTTTTTT [CACACA_site5029] | 8.86 ± 0.49
44 | AACACACACATATATATATATATATATATATATATA [GTGCAC_negctrl_site573] | 10.5 ± 0.13
45 | TTCCCATGTAATATTAAACACACACCCATATAACAC [CACACA_site7905] | 9.505 ± 0.078
46 | TATATATATGGACACACACACACATATATATATATA [CACACA_site6121] | 10.3 ± 0.23
47 | GGTCATCATCGGTATTGTACAAAAATGTGAAAATTA [XGTACX_site639] | 8.73 ± 0.48
48 | TATATAAATAGACACACACACATATAAATATAAATA [CACACA_site6503] | 9.69 ± 0.32
49 | TATAATAATCCACAAGCACACACACCCACATATATA [CACACA_site8343] | 9.91 ± 0.32
50 | ATTTTAACCAATTATTGTACTTGGTTATTCTTTTTT [XGTACX_site7453] | 8.94 ± 0.45

Row | Sequence | gcPBM binding intensity (ln)
51 | CATACATACGGACACACACACATATATATATATATA [CACACA_site5598] | 10.3 ± 0.15
52 | TTTAAATATTTTATAGCATGCTACCAATATGTATAT [TGCATGCA_site291] | 8.83 ± 0.52
53 | TGAATAAATCAAAGCACACATACACCCACATATATA [CACACA_site286] | 9.47 ± 0.24
54 | CACACGCACGGACACACACACATATAAAATCTATAT [CACACA_site6428] | 9.85 ± 0.57
55 | ATATATTACAATATATGTACTTAATTTGCTTAAATA [XGTACX_site7912] | 8.6 ± 0.52
56 | CTCCACAAACAAATCGCACACCCAACCCAACATATA [CACACA_site2650] | 9.68 ± 0.34
57 | TATATCTCATAGTATACACACACACCCACCCACATA [CACACA_site8513] | 9.9 ± 0.23
58 | AAAAATAAAAAAAACACACATACCTTATTTTTGTTC [CACACA_site2634] | 8.98 ± 0.42
59 | AATATATATATATATATTTTTGTTAGAATATGGAAT [GTGCAC_negctrl_site434] | 8.65 ± 0.32
60 | AAAAAAAAAAAAAAAACACACATTTGAAGAAAAAAA [CACACA_site7389] | 8.58 ± 0.51
61 | TTTTTTTTCAAAAATACAAAAAAAAAAGAAAAAAAC [CACACA_negctrl_site625] | 8.5 ± 0.4
62 | TATATGTAAATGGACACACACATATATATATATATA [CACACA_site3659] | 10 ± 0.13
63 | ATATATTTTGTTATGGTGCGTAAGAAATATATTCTT [GTGCAC_site9825] | 8.73 ± 0.43
64 | ATAAAACCAACATAGAGTACAGATCGACTATGTTTC [XGTACX_site4329] | 9.05 ± 0.47
65 | ATTAATAAATAAATGACACACACACCCACAAAAAAA [CACACA_site8839] | 9.9 ± 0.12
66 | TATTGCCCTGGACACACACACATATATATATATATA [CACACA_site5389] | 10.2 ± 0.064
67 | AACAGAATAATACTAAATGAACGATTTCTCTTTATG [GTGCAC_negctrl_site376] | 8.6 ± 0.51
68 | AGGGACATATATATCACACACAAAAATTAGTCCCTT [CACACA_site2778] | 9.39 ± 0.44
69 | AATAACCACCAACACACACACATATATATATATATA [CACACA_site3540] | 10.2 ± 0.24
70 | TAAAAAATAAAAATTGCACACTAAAAAATTACGCAC [CACACA_site9129] | 8.76 ± 0.41
71 | CACAGACACGGACACACACACACACCCAGACACATA [CACACA_site4357] | 10.1 ± 0.43
72 | CACCCACCCACATACACACACATACACATATATATA [CACACA_site1722] | 10 ± 0.22
73 | TACACAAGAAAATTCACACACACACCGATATATATA [CACACA_site6008] | 9.87 ± 0.16
74 | AAAAAAAAAAAAAACACACACATACACCCAAAAATG [CACACA_site4223] | 9.66 ± 0.24
75 | AAAATACATAGACACACACACACACGGATATAAATA [CACACA_site7643] | 10.2 ± 0.2

Row | Sequence | gcPBM binding intensity (ln)
76 | AAGCATACATCAAGCACACACACACCCACAGAGACA [CACACA_site4362] | 9.91 ± 0.22
77 | AAACATAAGGGACACACACACATATATATATATATA [CACACA_site5920] | 10.2 ± 0.27
78 | TAATATTTTTTGTGTACACATATATATATATATATA [CACACA_site5504] | 9.505 ± 0.064
79 | TTAAACTTGAAACACACACACACACCCATATAAAAA [CACACA_site758] | 10.1 ± 0.064
80 | ATGTAATATTTACAACGTACAAATTATAAACATATT [XGTACX_site603] | 8.88 ± 0.35
81 | CGTGGGAGCGGACACACACACACACCCATATATATA [CACACA_site4340] | 9.86 ± 0.41
82 | AAAAAAAAAAAAAACACACACACAAAAAAAAATATA [CACACA_site1104] | 9.68 ± 0.35
83 | TACACAAATATATACATACACACATATATACGCATA [CACACA_site394] | 9.27 ± 0.3
84 | CACACGCACAGACACACACACACATATAAATATGTA [CACACA_site6300] | 9.89 ± 0.37
85 | TATATACATAAACACACACACACATATATATATATA [CACACA_site8707] | 9.89 ± 0.2
86 | GATAAATCATATATAACACACATATGAATATTACAA [CACACA_site1321] | 8.98 ± 0.35
87 | TGTTTTTTATATTACTGTACATGTTTTGGAATAATA [XGTACX_site4716] | 8.75 ± 0.4
88 | TACAGAATTGTATATAGTACATAAAACAATATATAT [XGTACX_site7275] | 8.88 ± 0.4
89 | TATACATACATACATACACACACACCGATATATACA [CACACA_site8184] | 9.89 ± 0.11
90 | ATAATTAAAATGCTCACACACATAAAAAAAAATTAA [CACACA_site2149] | 8.94 ± 0.46
91 | TATATATATATATATATATATATATATATATGTTGT [TGCATGCA_negctrl_site24] | 10.24 ± 0.085
92 | ATAGGTGAATACTAATATAAATTCAAGAGGGAAAAG [CACACA_negctrl_site720] | 8.9 ± 0.55
93 | TTTAAAAAAAGCAGTACATGCAAAATAATAACAAGC [TGCATGCA_site392] | 9.2 ± 0.48
94 | TATACAGATAAATACACACACATATATATATATATA [CACACA_site4178] | 10.2 ± 0.33
95 | TTAGTTATTAAAAAAAGTACATAAGTAGATATCATC [XGTACX_site8712] | 8.7 ± 0.45
96 | TACATATTTATATACACACACACACGGATATTTATA [CACACA_site7239] | 9.87 ± 0.45
97 | TTTAAGCAAAAACACACACACATATATATATATATA [CACACA_site349] | 10.1 ± 0.16
